From PubChem BioAssay
TIM10 inh – growth inhibitors of TIM10 yeast strain. S. cerevisiae TIM10 strain growth, BacTiter-Glo luminescence, 24 h. inhibition, % at 10 µM. hit rate 1.4% among 330,000. AID 463195;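 active = inhibition of 40% or more at the single tested concentration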;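 also: wild-type TIM10 isogenic control strain grown at permissive 25 °C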
tim10-1 inh – inhibits growth of tim10-1 mutant yeast; inhibition, % at 20 µM; S. cerevisiae tim10-1 ts strain growth, BacTiter-Glo, 24 h; hit rate 2.2% among 330,000;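 active = inhibition of at least 40%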;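 also: mutant grown at 25 °C; 0% = DMSO wells with yeast and 100% = wells holding no yeast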
tim23-1 inh – tim23-1 yeast growth inhibition | inhibition, % at 20 µM | hit rate 1.3% among 330,000 | S. cerevisiae tim23-1 growth, BacTiter-Glo luminescence, 24 h;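 active = growth inhibition of the mutant yeast at or above 50%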;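 also: temperature-sensitive mutant grown at 25 °C; plate controls were DMSO-treated mutant yeast for no effect and medium wells lacking yeast for full effect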
V-ATPase pHluor – regulators of yeast V-ATPase proton transport; S. cerevisiae, pHLuorin cytosolic pH fluorescence; response, % at 10 µM; hit rate 0.37% among 350,000; AID 504577; in the data active = response mostly above about 7.3%, no sharp cut-off; inactive = mostly below about 5.4%; also: actives read high
PfHsp90 set2 – growth inhibition of yeast expressing Plasmodium Hsp90 | hit rate 0.32% among 310,000 | inhibition, % at 9.4 µM | S. cerevisiae expressing PfHsp90, BacTiter-Glo ATP, 48 h; yeast lacking PDR1 and PDR3 efflux regulators;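 active = every replicate shows inhibition above about 80%, whatever the replicate mean, limit read from the data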;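 also: 0% = DMSO neutral controls and 100% = 20 µM radicicol positive controls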
tim10-1 confirm – confirmation of tim10-1 mutant yeast growth inhibitors. shares compounds with tim10-1 inh. S. cerevisiae tim10-1 ts strain growth, BacTiter-Glo, 24 h. inhibition, % at 20 µM. hit rate 56% among 7,400. AID 463213;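 active = inhibition of yeast growth at or above a set limit in either of two repeat tests at 20 µM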;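 also: tim10-1 mutant grown at permissive 25 °C to find synthetic lethal compounds; 0% = DMSO yeast wells and 100% = medium wells without yeast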
tim10 confirm – confirmation of TIM10 yeast growth inhibitors; shares compounds with TIM10 inh; S. cerevisiae tim10 strain growth, BacTiter-Glo luminescence, 24 h; inhibition, % at 10 µM; hit rate 63% among 4,600; AID 463215;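 active = inhibition of yeast growth at or above a set limit in either of two replicates at 10 µM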;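 also: this counterscreen used the strain with wild-type TIM10; 0% = yeast with DMSO and 100% = medium wells lacking yeast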
tim23-1 confirm – confirmation of tim23-1 mutant yeast growth inhibitors; shares compounds with tim23-1 inh; S. cerevisiae tim23-1 growth, BacTiter-Glo luminescence, 24 h; inhibition, % at 20 µM; hit rate 83% among 4,400;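 active = inhibition above about 39% in either of two replicate wells at 20 µM, limit read from the data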;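 also: temperature-sensitive tim23-1 mutant grown at 25 °C; 0% = DMSO wells with yeast and 100% = medium wells without yeast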
Numbers without * were called inactive. Most compounds without a hit are left out; they make up all but 3.7% or so of the library.

Results for Nc1c(Cl)c(Cl)nc(C(=O)OCC(=O)NC2CCCCC2)c1Cl ?
TIM10 inh: 10; tim10-1 inh: 16; tim23-1 inh: 37; V-ATPase pHluor: -1; PfHsp90 set2: -3

Results for CCOc1c(Br)cc(/C=C2\N=C(C)OC2=O)cc1Br ?
TIM10 inh: 28; tim10-1 inh: 61*; tim23-1 inh: 59*; V-ATPase pHluor: 0; PfHsp90 set2: 4; tim10-1 confirm: 33*; tim23-1 confirm: 64*

Results for CC(C)(C)Nc1nc(Cl)nc(Nc2ccccc2)n1 ?
TIM10 inh: 1; tim10-1 inh: -5; tim23-1 inh: 48; V-ATPase pHluor: -1; PfHsp90 set2: -36

Results for Clc1ccc(CSc2nccn2Cc2ccccc2)cc1 ?
TIM10 inh: 60*; tim10-1 inh: 48*; tim23-1 inh: 51*; V-ATPase pHluor: 1; tim10-1 confirm: 44*; tim10 confirm: 44*; tim23-1 confirm: 54*

What do the screens show for `O=C(Nc1cccnc1)OC1CCCC1`?
TIM10 inh: 19; tim10-1 inh: 19; tim23-1 inh: 16; V-ATPase pHluor: -1

Results for Nc1nc(N)c2cc(Sc3ccc4ccccc4c3)ccc2n1 ?
TIM10 inh: 17; tim10-1 inh: 89*; tim23-1 inh: 59*; V-ATPase pHluor: 0; tim10-1 confirm: 84*; tim23-1 confirm: 68*

What do the screens show for `COc1cccc(-c2nc3ccc(C(=O)NC(C)Cc4cccnc4)cc3o2)c1` (configuration not stated)?
TIM10 inh: 0; tim10-1 inh: 22; tim23-1 inh: 23; V-ATPase pHluor: 3; PfHsp90 set2: -4

What do the screens show for `COc1ccc(C)cc1S(=O)(=O)N1CCCC(N2CCN(c3ccccc3)CC2)C1` (configuration not stated)?
V-ATPase pHluor: 0

What do the screens show for `C=CCc1cccc(/C=N/NC(=O)c2ccccc2Br)c1O`?
TIM10 inh: 64*; tim10-1 inh: 44*; tim23-1 inh: 62*; V-ATPase pHluor: 0; PfHsp90 set2: 4; tim10-1 confirm: 19; tim10 confirm: 58*; tim23-1 confirm: 61*

What do the screens show for `Cc1ccccc1/C(N)=N/OC(=O)c1ccc(F)cc1`?
TIM10 inh: 73*; tim10-1 inh: 44*; tim23-1 inh: 74*; V-ATPase pHluor: 1; PfHsp90 set2: -7; tim10-1 confirm: 43*; tim10 confirm: 56*; tim23-1 confirm: 67*

Results for S=C(NCc1ccco1)N1CCN(Cc2ccc(Cl)cc2Cl)CC1 ?
TIM10 inh: 48*; tim10-1 inh: 51*; tim23-1 inh: 70*; V-ATPase pHluor: 0; PfHsp90 set2: -9; tim10-1 confirm: 54*; tim10 confirm: 43*; tim23-1 confirm: 62*

What do the screens show for `O=C(Cn1cc(F)c(=O)[nH]c1=O)NCCO`?
TIM10 inh: -5; tim10-1 inh: 10; tim23-1 inh: 5; V-ATPase pHluor: -2; PfHsp90 set2: -9

How did CCOCCn1c(SC(C)C(C)=O)nc2c1c(=O)[nH]c(=O)n2C (configuration not stated) do in these assays?
TIM10 inh: 12; tim10-1 inh: 9; tim23-1 inh: 22; V-ATPase pHluor: 0; PfHsp90 set2: 2

How did N#C/C(=C/c1ccc(N2CCCCCC2)o1)c1ccc(F)cc1 do in these assays?
TIM10 inh: 42*; tim10-1 inh: 62*; tim23-1 inh: 60*; V-ATPase pHluor: -4; PfHsp90 set2: 64; tim10-1 confirm: 18; tim10 confirm: 58*; tim23-1 confirm: 69*

What do the screens show for `CCOC(=O)c1ccc(N=Cc2nc(-c3ccccc3)oc2OC(C)=O)cc1`?
TIM10 inh: 45*; tim10-1 inh: 71*; tim23-1 inh: 58*; V-ATPase pHluor: 4; PfHsp90 set2: -5; tim10-1 confirm: 55*; tim10 confirm: 68*; tim23-1 confirm: 83*

What do the screens show for `Cc1ccc(CSc2nc3ccccc3cc2C=O)cc1`?
TIM10 inh: 25; tim10-1 inh: 48*; tim23-1 inh: 69*; V-ATPase pHluor: 1; PfHsp90 set2: -31; tim10-1 confirm: 47*; tim23-1 confirm: 57*

Results for Cc1cc(C)c2cc3c(N)c(C(=O)N4CCc5ccccc5C4)sc3nc2c1 ?
TIM10 inh: 24; tim10-1 inh: 28; tim23-1 inh: 28; V-ATPase pHluor: -1; PfHsp90 set2: -10

Results for CC(=O)c1ccc(N=Nc2ccc(C)cc2)cc1 ?
TIM10 inh: 22; tim10-1 inh: 13; tim23-1 inh: 23; V-ATPase pHluor: -3; PfHsp90 set2: -5

How did CC(=O)c1cccc(NC(=O)CN2C(=O)NC(C)(C)C2=O)c1 do in these assays?
TIM10 inh: 4; tim10-1 inh: 7; tim23-1 inh: 11; V-ATPase pHluor: 1; PfHsp90 set2: -4

How did N/C(=N\OC(=O)c1ccco1)c1cccc(Br)c1 do in these assays?
TIM10 inh: 61*; tim10-1 inh: 56*; tim23-1 inh: 64*; V-ATPase pHluor: -7; PfHsp90 set2: -7; tim10-1 confirm: 56*; tim10 confirm: 54*; tim23-1 confirm: 45*

Results for NNc1nc(-c2ccccc2Cl)c2cc(Br)ccc2n1 ?
TIM10 inh: 41*; tim10-1 inh: 49*; tim23-1 inh: 57*; V-ATPase pHluor: 2; PfHsp90 set2: -9; tim10-1 confirm: 37*; tim10 confirm: 30*; tim23-1 confirm: 43*

Results for O=C(NCCN1C(=O)S/C(=C\c2ccccc2Cl)C1=O)C1=COCCO1 ?
TIM10 inh: 27; tim10-1 inh: 33; tim23-1 inh: 24; V-ATPase pHluor: 0; PfHsp90 set2: 10

Results for O=C(CCl)Nc1sccc1C(=O)c1ccccc1 ?
TIM10 inh: 47*; tim10-1 inh: 54*; tim23-1 inh: 60*; V-ATPase pHluor: 4; PfHsp90 set2: -12; tim10-1 confirm: 55*; tim10 confirm: 52*; tim23-1 confirm: 50*

What do the screens show for `Cc1ccc(C(=O)O/N=C2\CC3CCC2(C)C3(C)C)cc1` (configuration not stated)?
TIM10 inh: 76*; tim10-1 inh: 67*; tim23-1 inh: 66*; V-ATPase pHluor: 4; PfHsp90 set2: -26; tim10-1 confirm: 67*; tim10 confirm: 75*; tim23-1 confirm: 68*
